Records with an inconclusive call do not appear. A call without a number means that no potency is given here. Calls of active or inactive are those of the source. Calls follow the shape of the dose curve; as a rule, active = well fitted inhibition curve with a large enough effect; inconclusive = small, poorly fitted or top-dose-only effect; inactive = flat fitted curve, though single readings scatter.

This assay has as its system Zika virus NS2B-NS3 protease. In words: Primary screen GU AMC qHTS for Zika virus inhibitors (AID 1347154). Also: nearly all actives have a fitted effect of over 70% in size. The note with it: Zika NS2B-NS3 unlinked protease, AMC fluorogenic substrate; series mostly up to 54.1 µM. The procedure, abridged:
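Fluorogenic AMC-substrate cleavage by noncovalent NS2B-NS3 protease complex (25 nM, pH 8.0 Tris buffer with Tween 20) followed for 15 minutes at room temperature (~20% conversion). Percent inhibition from ex340/em450 signal change, fitted by 4-parameter Hill equation.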
On the technique in general: In qHTS, concentration-response curves come from the screen itself.
`CC(=O)Nc1ccc(S(=O)(=O)Nc2ccc([N+](=O)[O-])cc2)cc1`: the Potency entry is “inactive”.

Regarding `C#C[C@]1(O)CC[C@H]2[C@@H]3[C@H](C)CC4=C(CCC(=O)C4)[C@H]3CC[C@@]21C`, the Potency entry is “inactive”. In the case of `CCCN(CCc1cccs1)[C@H]1CCc2c(O)cccc2C1` it was “inactive”. With `O=C1OC(CN2CCOCC2)CN1/N=C/c1ccc([N+](=O)[O-])o1` (stereo not given), the Potency result is “inactive”. In the case of `NS(=O)(=O)Cc1noc2ccccc12` it was “inactive”; in that of `NC(=O)C1(N2CCCCC2)CCN(CCCC(=O)c2ccc(F)cc2)CC1`, “inactive”; in that of `c1ccc(-c2nc[nH]c2-c2ccccc2)cc1`, “inactive”. In the case of `CC(C)(C)NCC(O)COc1cccc2c1C[C@H](O)[C@H](O)C2` (stereo not given in full) it was “inactive”; in that of `CCOc1ccc(NC(C)=O)cc1`, “inactive”. `C#C[C@]1(O)CC[C@H]2[C@@H]3CCC4=Cc5oncc5C[C@]4(C)[C@H]3CC[C@@]21C`: the Potency result was “inactive”. As to `C[N+]1(CC2COC(c3ccccc3)(C3CCCCC3)O2)CCCCC1` (stereo not given), the Potency result is “inactive”. In the case of `Cc1c[nH]c2ccccc12` it was “inactive”. `CCCCCCCCCCCCCCCC(=O)O`: the Potency result was “inactive”. Next, `COc1cc(C(=O)NCc2ccc(OCCN(C)C)cc2)cc(OC)c1OC`: “inactive”; `FC(F)(F)C(F)(F)C(F)(F)C(F)(F)C(F)(F)C(F)(F)C(F)(F)C(F)(F)Br`: “inactive”. Next, `O=S(=O)(O)c1ccc(O)cc1`: “inactive”; `Nc1nc(N)c(-c2ccccc2)s1`: “inactive”. With `CC(=O)N[C@@H](CCC(=O)O)C(=O)O`, the Potency result is “inactive”.

For the molecule `COc1cc(N)c(Cl)cc1C(=O)NC1CCN(Cc2ccccc2)CC1`, the Potency result is “inactive”. For `CCN(CC)CCNc1ccc(CO)c2sc3ccccc3c(=O)c12`, the Potency result was “inactive”.

These data come from PubChem BioAssay (NCATS).
